ALR H2O2 inh = human ALR oxidase inhibition via reduced H2O2 | P55789 | purified ALR, DTT oxidation, H2O2 HRP-luminol luminescence | inhibition, % (test concentration not listed) | 290,000 compounds, 3.8% hits | AID 485317;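 active = mean replicate inhibition above about 79%, with every replicate also reaching it, limit read from the data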
rCAG RNA binder = binds r(CAG) RNA repeats. r(CAG) RNA repeat, TO-PRO-1 dye displacement fluorescence. inhibition, % at 3 µM. 370,000 compounds, 1.3% hits. AID 651821;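 active = inhibition above the plate cutoff, the mean of all test compounds on that plate plus 3 SD, cut at about 35% in these data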;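 note: higher means more dye released from RNA so lower well fluorescence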
aDG glyco up = increases alpha dystroglycan glycosylation; Pro5-aDG cells, alpha-DG glycosylation AlphaScreen (IIH6); 0% Pro5, 100% B10-LARGE cell signal; activation, % at 10 µM; 360,000 compounds, 0.22% hits;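 active = activation of at least 8% versus controls, or a plate z-score of at least 8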;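 note: Pro5 are CHO cells carrying HIG-tagged alpha-DG that lacks glycosylation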
APOBEC3G inh = APOBEC3G (human) deaminase inhibition; 330,000 compounds, 0.28% hits; AID 493012; recombinant A3G, ssDNA deamination FAM/TAMRA fluorescence; Q9HC16; inhibition, % at 20 µM;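 active = inhibition of at least 40% at 20 µM, with no more than 30% in the related APOBEC3A deaminase screen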
Target sequence (Q9HC16 whole entry, looked up): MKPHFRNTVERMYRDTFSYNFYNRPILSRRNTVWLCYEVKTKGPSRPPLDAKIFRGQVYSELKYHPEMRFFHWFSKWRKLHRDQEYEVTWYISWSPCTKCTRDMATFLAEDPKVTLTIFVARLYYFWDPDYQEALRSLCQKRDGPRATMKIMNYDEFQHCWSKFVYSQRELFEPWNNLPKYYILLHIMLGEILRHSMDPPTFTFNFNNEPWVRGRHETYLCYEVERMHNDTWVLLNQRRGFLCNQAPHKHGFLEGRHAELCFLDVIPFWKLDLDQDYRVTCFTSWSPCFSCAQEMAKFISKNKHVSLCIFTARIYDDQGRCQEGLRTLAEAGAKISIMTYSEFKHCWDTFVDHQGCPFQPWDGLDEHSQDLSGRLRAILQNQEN
A3A deaminase = inhibitors of human APOBEC3A DNA deaminase. P31941. recombinant A3A, FAM/TAMRA ssDNA deamination fluorescence. inhibition, % at 20 µM. 330,000 compounds, 0.41% hits;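 active = at least 40% inhibition at 20 µM here, with at most 30% in a related deaminase screen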
PHOSPHO1 inh = PHOSPHO1 (human) inhibition; inhibition, % at 13.3 µM; 290,000 compounds, 1.1% hits; recombinant PHOSPHO1, absorbance phosphatase assay; AID 1565; in the data active = inhibition above about 60%
A3G conf = confirmation of human APOBEC3G DNA deaminase inhibitors; shares compounds with APOBEC3G inh; recombinant A3G ssDNA deaminase, UDG/FAM-TAMRA fluorescence; 890 compounds, 72% hits; AID 493152; inhibition, % at 20 µM;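 active = inhibition reaching a set limit in any replicate at 20 µM, the limit being 80% of the first screen's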
UDG A3G counter = E. coli UDG inhibition in APOBEC3G counter-screen. inhibition, % at 20 µM. UDG counterscreen, FAM/TAMRA oligo fluorescence. shares compounds with APOBEC3G inh. AID 504715. 710 tested, under 10 active;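 active = compounds giving 40% or more inhibition at 20 µM in any one of the three replicates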;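 note: inhibitors lower the FAM signal released by uracil excision and alkaline cleavage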
Target sequence (P12295 whole entry, looked up): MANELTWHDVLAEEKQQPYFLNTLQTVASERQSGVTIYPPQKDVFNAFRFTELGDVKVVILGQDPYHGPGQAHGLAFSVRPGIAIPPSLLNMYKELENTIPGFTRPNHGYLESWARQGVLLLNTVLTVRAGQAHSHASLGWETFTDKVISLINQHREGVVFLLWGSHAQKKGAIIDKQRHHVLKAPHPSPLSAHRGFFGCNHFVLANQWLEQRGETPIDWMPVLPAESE
aDG conf = alpha-DG glycosylation activation, confirmation. shares compounds with aDG glyco up. Pro5-aDG cells, IIH6 AlphaLISA; scaled to LARGE-overexpressing B10 cells as 100%. activation, % at 10 µM (by protocol). 600 compounds, 17% hits. AID 651671;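 active = activation of at least 7% in one or more replicates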;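 note: cells exposed to compound for two days before detection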
rCAG binder conf = r(CAG) RNA repeat binding, confirmation; shares compounds with rCAG RNA binder; TO-PRO-1 dye displacement fluorescence; inhibition, % at 3 µM; 4,300 compounds, 70% hits;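 active = inhibition above a per-plate cutoff, the mean inhibition of sample wells plus 3 SD, cut at about 35% in these data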;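 note: loss of TO-PRO-1 fluorescence as compound displaces dye from 1x1 AA loop RNA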
dCAG dye counter = disrupts DNA CAG TO-PRO-1 complex, flagging rCAG hits; 4,300 compounds, 94% hits; inhibition, % at 3 µM; d(CAG) DNA oligo TO-PRO-1 dye displacement, fluorescence; shares compounds with rCAG RNA binder;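 active = inhibition above its plate's cutoff, the mean test-well inhibition plus 3 SD, cut at about 4.8% in these data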;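 note: hits displace the dye from DNA and so lower well fluorescence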
Each line names hits and unclear results; the compound was inactive in the other large screens (follow-up assays come after a bar, where shown). A selection: hits, their analogues and other compounds. The true share with any hit is near 5.4%.

Cc1cc(C)nc(SCCN(C)C)n1	none
CNC(=O)[C@@H](NC(=O)[C@H](CC(C)C)[C@H](O)C(=O)NO)C(C)(C)C	none (no result: ALR H2O2 inh, aDG glyco up, APOBEC3G inh, A3A deaminase, PHOSPHO1 inh)
COc1ccc(Cl)cc1NC(=O)CSc1nc2[nH]ncc2c(=O)[nH]1	none (no result: ALR H2O2 inh, APOBEC3G inh, A3A deaminase, PHOSPHO1 inh)
COc1cc2ccccc2cc1C(=O)Nc1nccs1	aDG glyco up 4.0 (no result: ALR H2O2 inh) | aDG conf inactive
C[C@H](CO)N1C[C@H](C)[C@@H](CN(C)C(=O)Nc2ccccc2)OCc2cn(nn2)CCCC1=O	none (no result: ALR H2O2 inh, aDG glyco up, APOBEC3G inh, A3A deaminase, PHOSPHO1 inh)
CC(/C=N/n1c(-c2ccccn2)n[nH]c1=S)=C\c1ccccc1	ALR H2O2 inh 95.7, APOBEC3G inh 51.0 | A3G conf 37.5 | UDG A3G counter inactive
COc1ccc(Cn2c(NC(=O)c3ccccc3)nc(Cc3ccccc3)c2-c2ccccc2)cc1	none (no result: ALR H2O2 inh, aDG glyco up, APOBEC3G inh, A3A deaminase, PHOSPHO1 inh)
COc1ccc(CC(=O)N(C)Cc2ccc(OC(F)F)cc2)cc1S(=O)(=O)N1CCOCC1	none (no result: ALR H2O2 inh, APOBEC3G inh, A3A deaminase, PHOSPHO1 inh)
O=C(NCc1cccc(Cl)c1)c1cc(COc2ccc3ncccc3c2)on1	aDG glyco up 10 | aDG conf inactive
CCOC(=O)C1(C)CCCN(C(=O)c2ccc(C)c(F)c2)C1 (configuration not stated)	none (no result: ALR H2O2 inh, APOBEC3G inh, A3A deaminase, PHOSPHO1 inh)
O=C1CCC(C(=O)N2CCN(c3cnccn3)CC2)CN1CCc1ccccc1 (configuration not stated)	none (no result: ALR H2O2 inh, APOBEC3G inh, A3A deaminase, PHOSPHO1 inh)
Cc1nc2c(=O)[nH]c(=S)n(C)c2nc1C	APOBEC3G inh 52.3 | A3G conf inactive | UDG A3G counter inactive
O=C(CCCSc1ccc(Cl)cc1)Nc1cc(S(=O)(=O)N2CCOCC2)ccc1O	rCAG RNA binder 40, APOBEC3G inh 51 (no result: PHOSPHO1 inh) | A3G conf 73 | UDG A3G counter inactive | rCAG binder conf 49 | dCAG dye counter 16
Nn1c(-c2cccc(Br)c2)n[nH]c1=S	APOBEC3G inh 59, PHOSPHO1 inh 96 | A3G conf 80 | UDG A3G counter inactive
O=C(O)COc1ccccc1/C=N/NC(=O)Cc1csc(Nc2cccc(C(F)(F)F)c2)n1	rCAG RNA binder 59, APOBEC3G inh 55 | A3G conf inactive | UDG A3G counter inactive | rCAG binder conf 55 | dCAG dye counter 17
COC(=O)[C@]12C[C@H](CC(=O)N3CCCC3)C(=O)N(Cc3ccco3)C1=C[C@H](COCc1ccccc1)O[C@@H]2C	none (no result: ALR H2O2 inh, aDG glyco up, APOBEC3G inh, A3A deaminase, PHOSPHO1 inh)
Cc1noc(C)c1C(=O)NNc1ccc(C(C)C)cc1	APOBEC3G inh 45.7 | A3G conf inactive | UDG A3G counter inactive
Cc1ccc(-n2c(SCC(=O)Nc3cccc4ccccc34)nnc2-c2cccs2)cc1	none (no result: ALR H2O2 inh, aDG glyco up, APOBEC3G inh, A3A deaminase, PHOSPHO1 inh)
c1cncc(-c2nnc(-c3cccnc3)nn2)c1	aDG glyco up 13, APOBEC3G inh 44, PHOSPHO1 inh 66 | A3G conf 22 | UDG A3G counter inactive | aDG conf 7.6
O=C(Nc1cc(S(=O)(=O)Nc2ccc(Cl)cc2)ccc1O)c1ccc(S(=O)(=O)N2CCCCCC2)cc1	rCAG RNA binder 47, APOBEC3G inh 53 | A3G conf 44 | UDG A3G counter inactive | rCAG binder conf 73 | dCAG dye counter 38
Cc1cc(C(=O)O)ccc1-n1c(C)cc(C=C2C(=O)c3ccccc3C2=O)c1C	rCAG RNA binder 43, APOBEC3G inh 51 | A3G conf inactive | rCAG binder conf 41 | dCAG dye counter 11
COc1cccc(C(NC(C)=O)c2nc(-c3cccc(C(=O)O)c3)cs2)c1 (configuration not stated)	none (no result: ALR H2O2 inh, APOBEC3G inh, A3A deaminase, PHOSPHO1 inh)
CCC1CCc2c(sc(NC(=O)c3cnccn3)c2C(N)=O)C1 (configuration not stated)	APOBEC3G inh 57.9 (no result: ALR H2O2 inh) | A3G conf inactive | UDG A3G counter inactive
CCOC(=O)C1=C(C)N(c2ccc(C)cc2)C(=O)/C1=C\c1ccc(O)c(OC)c1	APOBEC3G inh 77 | A3G conf inactive
CC(Cc1c[nH]c2ccccc12)C(=O)O (configuration not stated)	APOBEC3G inh 40.2 | A3G conf 44.7
Nc1scc2c(C(=O)N/N=C/c3ccc(Cl)cc3)nn(-c3ccccc3)c(=O)c12	rCAG RNA binder 41, APOBEC3G inh 51, PHOSPHO1 inh 101 | A3G conf active | UDG A3G counter inactive | rCAG binder conf inactive | dCAG dye counter 16
Fc1ccc(NC(=S)NN2CCOCC2)cc1Cl	none
O=C(Nc1cccc(Cl)c1)Nc1sccc1-c1nc2ccccc2s1	rCAG RNA binder 35.3, aDG glyco up 4.4 | aDG conf inactive | rCAG binder conf inactive | dCAG dye counter 17.6
Cc1ccc(S(=O)(=O)Cc2ccc(C(=O)N3CCN(c4cccc(C)c4C)CC3)o2)cc1	none
O=C(/C=C/c1ccccc1)Nc1cccc(S(=O)(=O)Nc2ccccc2F)c1	rCAG RNA binder 38, APOBEC3G inh 71 | A3G conf 60 | UDG A3G counter inactive | rCAG binder conf 40 | dCAG dye counter 13
O=[N+]([O-])c1ccc2c(c1)nc1n2CCCCC1	none
Cc1cc(C(=O)N/N=C/c2cc(Cl)cc([N+](=O)[O-])c2O)c2ccccc2n1	rCAG RNA binder 56.2 | rCAG binder conf 52.9 | dCAG dye counter 16.3
O=C1CSc2ccc(C(=O)Nc3cccc(S(=O)(=O)Nc4ccc(Br)cc4)c3)cc2N1	rCAG RNA binder 39, APOBEC3G inh 49 | A3G conf inactive | UDG A3G counter inactive | rCAG binder conf 45 | dCAG dye counter 15
Cc1ccccc1/C=N/n1c(-c2ccccn2)n[nH]c1=S	APOBEC3G inh 71.9 (no result: ALR H2O2 inh) | A3G conf 97.6 | UDG A3G counter inactive
CC(C)[C@@H]1NC(=O)[C@H]2C[C@@]3(C)c4ccccc4N[C@H]3N2C1=O	none (no result: ALR H2O2 inh, aDG glyco up, APOBEC3G inh, A3A deaminase, PHOSPHO1 inh)
Cc1ccc(Cc2c(-c3ccc(F)cc3)nc3c(C)cc(Br)cn23)cc1	none (no result: ALR H2O2 inh, rCAG RNA binder, APOBEC3G inh, A3A deaminase, PHOSPHO1 inh)
